# Data from the supplement of paper PMC8728848.
# Only a selection was taken, and the strongest signals are over-represented in it overall.
# Tests used:
# Test in all cases: glycan array binding signal (z-score within array); higher = stronger binding
# Settings in all cases: glycan notation: IUPAC condensed, linker removed
# Fuc(a1-2)Gal = target: Fuc(a1-2)Gal
# How it was run: (§1)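 From the Consortium for Functional Glycomics database, 3228 arrays were curated, keeping only those whose protein sequence was available. Binding is given as a within-array Z-score averaged across arrays sharing a protein sequence and across linkers. Negative Z-scores can be read as non-binding.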
# [1] = target: Fuc(a1-2)Gal(b1-3)GlcNAc(b1-2)Man(a1-3)[Fuc(a1-2)Gal(b1-3)GlcNAc(b1-2)Man(a1-6)]Man(b1-4)GlcNAc(b1-4)GlcNAc
# How it was run: as §1
# [2] = target: Fuc(a1-2)Gal(b1-3)[Fuc(a1-4)]GlcNAc(b1-3)[Gal(b1-4)GlcNAc(b1-6)]Gal(b1-4)Glc
# How it was run: as §1
# [3] = target: Fuc(a1-2)Gal(b1-4)GlcNAc(b1-3)Gal(b1-4)GlcNAc(b1-2)Man(a1-3)[Fuc(a1-2)Gal(b1-4)GlcNAc(b1-3)Gal(b1-4)GlcNAc(b1-2)Man(a1-6)]Man(b1-4)GlcNAc(b1-4)GlcNAc
# How it was run: as §1
# Fuc(a1-2)Gal6S(b1-4)Glc = target: Fuc(a1-2)Gal6S(b1-4)Glc
# How it was run: as §1
# [4] = target: Fuc(a1-2)[GalNAc(a1-3)]Gal(b1-4)GlcNAc(b1-3)Gal(b1-4)GlcNAc(b1-3)Gal(b1-4)GlcNAc
# How it was run: as §1
# [5] = target: Fuc(a1-3)[Gal(b1-4)]GlcNAc
# How it was run: as §1
# [6] = target: Fuc(a1-3)[Gal(b1-4)]GlcNAc(b1-2)Man(a1-3)[Fuc(a1-3)[Gal(b1-4)]GlcNAc(b1-2)Man(a1-6)]Man(b1-4)GlcNAc(b1-4)[Fuc(a1-6)]GlcNAc
# How it was run: as §1
# Fuc(a1-4)GlcNAc = target: Fuc(a1-4)GlcNAc
# How it was run: as §1
# [7] = target: Gal(a1-3)Gal(b1-4)GlcNAc(b1-2)Man
# How it was run: as §1
# [8] = target: Gal(a1-3)Gal(b1-4)[Fuc(a1-3)]GlcNAc(b1-2)Man(a1-3)[Gal(a1-3)Gal(b1-4)[Fuc(a1-3)]GlcNAc(b1-2)Man(a1-6)]Man(b1-4)GlcNAc(b1-4)GlcNAc
# How it was run: as §1
# [9] = target: Gal(b1-3)GlcNAc(b1-3)Gal(b1-4)GlcNAc(b1-3)Gal(b1-4)GlcNAc(b1-2)[Gal(b1-3)GlcNAc(b1-3)Gal(b1-4)GlcNAc(b1-3)Gal(b1-4)GlcNAc(b1-6)]Man(a1-6)[Gal(b1-3)GlcNAc(b1-3)Gal(b1-4)GlcNAc(b1-3)Gal(b1-4)GlcNAc(b1-2)Man(a1-3)]Man(b1-4)GlcNAc(b1-4)[Fuc(a1-6)]GlcNAc
# How it was run: as §1
# [10] = target: Gal(b1-4)GlcNAc(b1-3)Gal(b1-4)GlcNAc(b1-2)Man(a1-3)[Gal(b1-4)GlcNAc(b1-3)Gal(b1-4)GlcNAc(b1-2)Man(a1-6)]Man(b1-4)GlcNAc(b1-4)GlcNAc
# How it was run: as §1
# [11] = target: Gal(b1-4)GlcNAc(b1-3)Gal(b1-4)GlcNAc(b1-3)Gal(b1-4)GlcNAc(b1-2)Man(a1-3)[Gal(b1-4)GlcNAc(b1-3)Gal(b1-4)GlcNAc(b1-3)Gal(b1-4)GlcNAc(b1-2)Man(a1-6)]Man(b1-4)GlcNAc(b1-4)GlcNAc
# How it was run: as §1
# [12] = target: Gal(b1-4)GlcNAc(b1-3)Gal(b1-4)GlcNAc(b1-3)Gal(b1-4)GlcNAc(b1-3)Gal(b1-4)GlcNAc(b1-3)Gal(b1-4)GlcNAc(b1-2)Man(a1-3)[Gal(b1-4)GlcNAc(b1-3)Gal(b1-4)GlcNAc(b1-3)Gal(b1-4)GlcNAc(b1-3)Gal(b1-4)GlcNAc(b1-3)Gal(b1-4)GlcNAc(b1-2)Man(a1-6)]Man(b1-4)GlcNAc(b1-4)GlcNAc
# How it was run: as §1
# [13] = target: Gal(b1-4)GlcNAc(b1-3)Gal(b1-4)GlcNAc(b1-3)Gal(b1-4)GlcNAc(b1-3)Gal(b1-4)GlcNAc(b1-3)Gal(b1-4)GlcNAc(b1-2)Man(a1-3)[Gal(b1-4)GlcNAc(b1-3)Gal(b1-4)GlcNAc(b1-3)Gal(b1-4)GlcNAc(b1-3)Gal(b1-4)GlcNAc(b1-3)Gal(b1-4)GlcNAc(b1-2)Man(a1-6)]Man(b1-4)GlcNAc(b1-4)[Fuc(a1-6)]GlcNAc
# How it was run: as §1
# [14] = target: Gal(b1-4)GlcNAc(b1-3)Gal(b1-4)GlcNAc(b1-3)Gal(b1-4)GlcNAc(b1-3)Gal(b1-4)GlcNAc(b1-3)Gal(b1-4)GlcNAc(b1-2)[Gal(b1-4)GlcNAc(b1-3)Gal(b1-4)GlcNAc(b1-3)Gal(b1-4)GlcNAc(b1-3)Gal(b1-4)GlcNAc(b1-3)Gal(b1-4)GlcNAc(b1-6)]Man(a1-6)[Gal(b1-4)GlcNAc(b1-3)Gal(b1-4)GlcNAc(b1-3)Gal(b1-4)GlcNAc(b1-3)Gal(b1-4)GlcNAc(b1-3)Gal(b1-4)GlcNAc(b1-2)Man(a1-3)]Man(b1-4)GlcNAc(b1-4)[Fuc(a1-6)]GlcNAc
# How it was run: as §1
# [15] = target: Gal(b1-4)GlcNAc(b1-3)Gal(b1-4)GlcNAc(b1-3)Gal(b1-4)GlcNAc(b1-3)Gal(b1-4)GlcNAc(b1-3)Gal(b1-4)GlcNAc(b1-3)Gal(b1-4)GlcNAc(b1-2)Man(a1-3)[Gal(b1-4)GlcNAc(b1-3)Gal(b1-4)GlcNAc(b1-3)Gal(b1-4)GlcNAc(b1-3)Gal(b1-4)GlcNAc(b1-3)Gal(b1-4)GlcNAc(b1-3)Gal(b1-4)GlcNAc(b1-2)Man(a1-6)]Man(b1-4)GlcNAc(b1-4)GlcNAc
# How it was run: as §1
# [16] = target: Gal(b1-4)GlcNAc(b1-6)GalNAc
# How it was run: as §1
# Gal3S(b1-4)Glc = target: Gal3S(b1-4)Glc
# How it was run: as §1
# Gal3S(b1-4)Glc6S = target: Gal3S(b1-4)Glc6S
# How it was run: as §1
# [17] = target: Gal3S(b1-4)[Fuc(a1-3)]Glc6S
# How it was run: as §1
# Gal6S(b1-4)GlcNAc6S = target: Gal6S(b1-4)GlcNAc6S
# How it was run: as §1
# [18] = target: GalNAc3S(b1-4)[Fuc(a1-3)]GlcNAc
# How it was run: as §1
# [19] = target: GlcNAc(a1-4)Gal(b1-3)GlcNAc
# How it was run: as §1
binder,measurement,setting,value
SP15308C-bot-338-23-338 (Bacteroides ovatus) (protein) DEWTDEQFKQLISFKTQPGGWGVTDVHVRYANSAKYTYNLPVLVSGSTDNTDDRLVSFSLRDDTLDILNFEKFGNRPELYFRELPQKYYSFPKELTIPAGQSHALLPIEFSLDGLDDSQKWALPLKVCEDANGTYAVNPRKYYRTAVLRPILFNEFSGRFSGSSLLGTMAGESDIKFSSTEIKLNVVTDSIVFFYAGQRTEDYEDRINYKVFLQFTGDKVDSKKDLYKMKIWAENEKLKFNSYSTPTYKVSSEMDATKTYLKHTYIVISDIDFDFVDYTSVPNYEIEYNMKGGLSVSRDLDTRKPDEDQGSDSKWW,glycan array binding signal (z-score),Fuc(a1-2)Gal,-0.164
same,glycan array binding signal (z-score),[1],2.27
same,glycan array binding signal (z-score),[2],-0.476
same,glycan array binding signal (z-score),[3],0.228
same,glycan array binding signal (z-score),Fuc(a1-2)Gal6S(b1-4)Glc,0.374
same,glycan array binding signal (z-score),[4],-0.548
same,glycan array binding signal (z-score),[5],-0.26
same,glycan array binding signal (z-score),[6],2.11
same,glycan array binding signal (z-score),Fuc(a1-4)GlcNAc,2.58
same,glycan array binding signal (z-score),[7],-0.133
same,glycan array binding signal (z-score),[8],1.61
same,glycan array binding signal (z-score),[9],3.59
same,glycan array binding signal (z-score),[10],1.12
same,glycan array binding signal (z-score),[11],4.37
same,glycan array binding signal (z-score),[12],2.06
same,glycan array binding signal (z-score),[13],2.46
same,glycan array binding signal (z-score),[14],6.22
same,glycan array binding signal (z-score),[15],0.957
same,glycan array binding signal (z-score),[16],-0.147
same,glycan array binding signal (z-score),Gal3S(b1-4)Glc,-0.591
same,glycan array binding signal (z-score),Gal3S(b1-4)Glc6S,-0.188
same,glycan array binding signal (z-score),[17],0.68
same,glycan array binding signal (z-score),Gal6S(b1-4)GlcNAc6S,-0.622
same,glycan array binding signal (z-score),[18],-0.053
same,glycan array binding signal (z-score),[19],0.674
